What is called AC50 is the concentration at which the activity in the assay is half-maximal. Broadly, the IC50 is the concentration at which inhibition is half-maximal. By viability is commonly meant a read-out of living cells in per cent, often relative to untreated cells.

SMILES strings stand for the structures. Records with an inconclusive call do not appear. The source made the active and inactive calls.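 Rule for the calls, unless noted: active = normalized viability below 100% at a tested concentration; inactive = the rest.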

A short description of test [1]: growth inhibition of DIPG glioma cells, dose response, cell-based, SU-DIPG-XVII, MIPE5.0, CellTiter-Glo, qHTS (AID 1347060; cut-off not given, nearly all actives have AC50 up to about 26 µM;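 for AC50: cells exposed to compound for 48 hours before viability readout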). The conditions noted are these: SU-DIPG-XVII viability, CellTiter-Glo ATP luminescence.
A short description of test [2]: growth inhibition of DIPG glioma cells, dose response, cell-based, JHH-DIPG-1, MIPE4.0, CellTiter-Glo, qHTS (AID 1347062; cut-off not given, nearly all actives have AC50 up to about 27 µM;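 for AC50: cells exposed to compound for two days before readout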). The conditions noted are these: JHH-DIPG-1 viability, CellTiter-Glo ATP luminescence. (ATP-based viability assays read luminescence as a measure of living cells.)
A short description of test [3]: growth inhibition of DIPG glioma cells, dose response, cell-based, SU-DIPG-XIII, MIPE5.0, CellTiter-Glo, qHTS (AID 1347064; cut-off not given, nearly all actives have AC50 up to about 23 µM;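 for AC50: cells exposed to compound for 48 hours before the viability read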). The conditions noted are these: SU-DIPG-XIII viability, CellTiter-Glo ATP luminescence.
Test [4] is described as follows: viability loss in pontine glioma line – cell-based, SU-DIPG-XXV, MIPE5.0, CellTiter-Glo, qHTS, dose response (AID 1347065; cut-off not given, nearly all actives have AC50 up to about 26 µM;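 note: cells exposed to compound for 48 hours before ATP readout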). The conditions noted are these: CellTiter-Glo ATP luminescence.
Test [5] can be described thus: SU-DIPG-VI glioma cell viability, MIPE4.0 library, CellTiter-Glo luminescence, qHTS (AID 1347066; cut-off not given, nearly all actives have AC50 up to about 30 µM;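 note: cells exposed to compound for 48 hours before readout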). The conditions noted are these: CellTiter-Glo ATP luminescence.
Test [6] can be described thus: JHH-DIPG-1 glioma cell viability, MIPE5.0 library, CellTiter-Glo luminescence, qHTS (AID 1347067; cut-off not given, nearly all actives have AC50 up to about 26 µM;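 note: cells exposed to compound for 48 hours before readout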). The conditions noted are these: JHH-DIPG-1 glioma viability, CellTiter-Glo ATP luminescence.
A short description of test [7]: SU-DIPG-XXV glioma cell viability, MIPE5.0 library, qHTS (AID 1347068; cut-off not given, nearly all actives have IC50 up to about 30 µM;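 for IC50: cells exposed to compound for 48 hours before viability readout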). In general terms: qHTS replaces the single test concentration by a dilution series.
Test [8] in a line: modifiers of HSF1 nuclear foci, imaging, Selleck Cancer Library (AID 1347162; in the data active = plate-normalised HSF1 focus index below about 0.46). The conditions noted are these: human cells, at 10 µM; SSMD: measured here: HSF1 foci SSMD mean; cell count: measured here: cell number; plate-normalised HSF1 focus index: stronger effect = lower value.
The nature of test [9]: ovarian cancer cell viability with rucaparib, profiling panel, oncology-focused library, rucaparib conditional (AID 1508598). The conditions noted are these: patient-derived ovarian cancer cells, CellTiter-Glo viability, 144 h, stronger effect = lower value.

For `CN1CC(=O)NC1=NC(=O)Nc1cccc(Cl)c1`, the call in [1], in test [2], in [3], in test [4], in test [6] and in [7] was inactive. The half-maximal activity concentration (AC50) in [5] was 23.5 µM (active).

In the case of `CCC(C)SSc1ncc[nH]1` (stereo not given), the concentration at half-maximal activity (AC50) was 14.8 µM (active) in test [1], 23.5 µM (active) in test [2], 11.8 µM (active) in test [4] and 26.4 µM (active) in [5].

Turning to `O=C1NC(=O)/C(=C/c2cccc(C(F)(F)F)c2)S1`, the outcome in test [1], in test [2], in test [4], in test [5], in test [6] and in [7] was inactive.

Regarding `Cc1ccc(C(=O)N(CCCN)[C@@H](c2nc3cc(Cl)ccc3c(=O)n2Cc2ccccc2)C(C)C)cc1`, the half-maximal activity concentration (AC50) in [1] was 0.0166 µM (active); in test [2], 13.2 µM (active); in test [3] it was 5.9 µM (active); in [4] it was 0.00934 µM (active); in test [6], 9.34 µM (active). Also, the IC50 in test [7] is 0.0166 µM (active). This compound came in with an SSMD in test [8] of -9.79. For the same compound, in test [8], the cell count was 3920. Further, the plate-normalised HSF1 focus index in test [8] is 0.497 (inactive). The viability was 104% (inactive) in [9] (at 0.000305 µM, OCI-C5x cells, with rucaparib 10 µM, 100% = cells with rucaparib alone); 109% (inactive) in [9] (at 0.000305 µM, OCI-C5x cells, without rucaparib); 95.5% (active) in test [9] (at 0.000305 µM, OCI-P5x cells, with rucaparib 20 µM, 100% = cells with rucaparib alone); 101% (inactive) in test [9] (at 0.000305 µM, OCI-P5x cells, without rucaparib); 90.5% (active) in test [9] (at 0.00122 µM, OCI-C5x cells, with rucaparib 10 µM, 100% = cells with rucaparib alone); 116% (inactive) in test [9] (at 0.00122 µM, OCI-C5x cells, without rucaparib). Also, the viability in [9] (at 0.00122 µM, OCI-P5x cells, with rucaparib 20 µM, 100% = cells with rucaparib alone) is 78.5% (active); in test [9] (at 0.00122 µM, OCI-P5x cells, without rucaparib), 81.4% (active); in test [9] (at 0.00488 µM, OCI-C5x cells, with rucaparib 10 µM, 100% = cells with rucaparib alone) it was 44.7% (active); in test [9] (at 0.00488 µM, OCI-C5x cells, without rucaparib) it was 76.6% (active); in test [9] (at 0.00488 µM, OCI-P5x cells, with rucaparib 20 µM, 100% = cells with rucaparib alone), 68.7% (active); in test [9] (at 0.00488 µM, OCI-P5x cells, without rucaparib), 66.4% (active). The viability in [9] (at 0.0195 µM, OCI-C5x cells, with rucaparib 10 µM, 100% = cells with rucaparib alone) was 43.1% (active); in test [9] (at 0.0195 µM, OCI-C5x cells, without rucaparib), 55.9% (active); in test [9] (at 0.0195 µM, OCI-P5x cells, with rucaparib 20 µM, 100% = cells with rucaparib alone), 51.4% (active); in test [9] (at 0.0195 µM, OCI-P5x cells, without rucaparib), 21.1% (active); in test [9] (at 0.0781 µM, OCI-C5x cells, with rucaparib 10 µM, 100% = cells with rucaparib alone), 47.4% (active); in test [9] (at 0.0781 µM, OCI-C5x cells, without rucaparib), 65.7% (active). In addition, the viability in test [9] (at 0.0781 µM, OCI-P5x cells, with rucaparib 20 µM, 100% = cells with rucaparib alone) is 55.4% (active); in test [9] (at 0.0781 µM, OCI-P5x cells, without rucaparib), 24.5% (active); in [9] (at 0.313 µM, OCI-C5x cells, with rucaparib 10 µM, 100% = cells with rucaparib alone) it was 56.5% (active); in test [9] (at 0.313 µM, OCI-C5x cells, without rucaparib), 65.1% (active); in test [9] (at 0.313 µM, OCI-P5x cells, with rucaparib 20 µM, 100% = cells with rucaparib alone) it was 54.8% (active); in test [9] (at 0.313 µM, OCI-P5x cells, without rucaparib), 22.4% (active). Besides, the viability in test [9] (at 1.25 µM, OCI-C5x cells, with rucaparib 10 µM, 100% = cells with rucaparib alone) is 50.7% (active); in test [9] (at 1.25 µM, OCI-C5x cells, without rucaparib), 61.5% (active); in test [9] (at 1.25 µM, OCI-P5x cells, with rucaparib 20 µM, 100% = cells with rucaparib alone), 56.9% (active); in test [9] (at 1.25 µM, OCI-P5x cells, without rucaparib), 24.3% (active); in test [9] (at 5 µM, OCI-C5x cells, with rucaparib 10 µM, 100% = cells with rucaparib alone), 6.32% (active); in test [9] (at 5 µM, OCI-C5x cells, without rucaparib), 47.8% (active). In addition, the viability in test [9] (at 5 µM, OCI-P5x cells, with rucaparib 20 µM, 100% = cells with rucaparib alone) was 26.6% (active); in test [9] (at 5 µM, OCI-P5x cells, without rucaparib), 17.1% (active).

Take `O=C(Nc1cc(Cl)cc2c1[nH]c1cnccc12)c1cccnc1`: the result in [1], in [2], in test [3], in test [4], in test [5] and in [6] was inactive. In addition, the compound was called inactive in test [7].

The values are drawn from PubChem BioAssay.
